Assay outcomes (PubChem BioAssay)
ALDH1A1 inh: ALDH1A1 (human) enzyme inhibition. Potency, µM (top dose mostly 75.3 µM), without a hit: top-dose activity, negative = inhibition, usual class: inhibitors. P00352. 7.3% of 220,000 active. Purified ALDH1A1, NADH fluorescence, propionaldehyde substrate;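 further: potency means the concentration at half of the fitted maximal effect; plate controls were no enzyme wells and a reference inhibitor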
Target sequence (P00352 whole entry, looked up): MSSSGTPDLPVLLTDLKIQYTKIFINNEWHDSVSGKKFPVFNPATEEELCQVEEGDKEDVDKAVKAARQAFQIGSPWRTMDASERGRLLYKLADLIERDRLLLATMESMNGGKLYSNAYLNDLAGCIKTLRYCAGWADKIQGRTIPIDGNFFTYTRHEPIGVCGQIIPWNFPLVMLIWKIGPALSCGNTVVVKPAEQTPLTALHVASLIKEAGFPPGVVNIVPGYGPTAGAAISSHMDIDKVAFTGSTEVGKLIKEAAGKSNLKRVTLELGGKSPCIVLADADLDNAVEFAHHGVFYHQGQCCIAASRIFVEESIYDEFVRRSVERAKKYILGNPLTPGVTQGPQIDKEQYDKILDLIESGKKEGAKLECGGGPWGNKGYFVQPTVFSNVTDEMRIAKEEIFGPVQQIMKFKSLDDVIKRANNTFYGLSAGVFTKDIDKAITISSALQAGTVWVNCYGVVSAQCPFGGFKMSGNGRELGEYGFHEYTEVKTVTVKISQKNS
IMPase inh: membrane-permeable compound that blocks inositol monophosphatase; inhibition (IP1 accumulation), % at 46.1 µM; 120,000 tested, under 10 active; CHO-M1 cells, IP1 accumulation, HTRF TR-FRET ratio; active means well fitted curve in the direction sought with a large enough effect in the signal ratio, not every such curve was filed as active; inconclusive means small, poorly fitted or top-dose-only effect, or a change in a side signal; inactive means no such curve, though single readings can be large or run the other way; the % refers to the signal ratio;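 further: cells stimulated with carbachol in lithium chloride buffer; plate controls were DMSO basal wells for no effect and reference inhibitor wells for full effect; higher means more IMPase inhibition seen as more IP1 and lower FRET ratio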
Target sequence (P97697 whole entry, looked up): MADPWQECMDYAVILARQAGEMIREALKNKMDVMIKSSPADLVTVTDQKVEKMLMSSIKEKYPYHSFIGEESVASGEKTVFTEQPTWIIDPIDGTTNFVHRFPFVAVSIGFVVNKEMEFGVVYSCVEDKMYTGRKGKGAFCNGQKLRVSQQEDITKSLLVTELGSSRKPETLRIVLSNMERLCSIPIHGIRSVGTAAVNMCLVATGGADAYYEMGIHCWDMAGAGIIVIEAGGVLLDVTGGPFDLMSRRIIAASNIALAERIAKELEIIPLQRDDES
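Carbachol-driven Gq signalling in CHO-M1 cells (2000/well) generates IP1. Compounds that block IMPase raise IP1 and so reduce the FRET signal from Eu-anti-IP1 and d2-IP1 after a 10 min room-temperature lysis.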
HPGD block: blocks human HPGD enzyme activity; purified HPGD, NADH fluorescence kinetic, PGE2 substrate; Potency, µM, for the others: at the top dose activity change, negative = inhibition, usual class: inhibitors; 4.3% of 150,000 active; AID 894; further: potency means the concentration at half of the fitted maximal effect
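20 nM HPGD preincubated 15 min at room temperature with compound in 50 mM Tris-HCl pH 8, 0.01% Tween 20. Started with 1 mM NAD+ and 30 uM prostaglandin E2; NADH fluorescence (360/450 nm) read 5 times over 30-s intervals, last minus first.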
Lamin A splicing: LMNA splicing modulation | HeLa LMNA splicing GFP/RFP minigene ratio, 48 h | Potency, µM (highest dose often 46.1 µM), inactives show at the highest dose ratio change, negative = inhibition, most hits filed as inhibitors | 0.01% of 200,000 active; active means well fitted inhibition curve with a large enough effect in the signal ratio, with a control signal flat, not every such curve was filed as active; inconclusive means small, poorly fitted or top-dose-only effect, or effect the other way, or a change in a side signal; the % refers to the signal ratio; further: potency means the concentration at half of the fitted maximal effect
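S3 HeLa cells stably expressing lamin A-EGFP splicing minigene plus DsRed2, 600 cells/well, 48 h compound exposure at 37C. Laser-scanning cytometry; analysed as GFP (500-530 nm)/RFP (575-640 nm) total intensity ratio; 0.5% DMSO vehicle.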
PNC inhibitor: blocks assembly of the perinucleolar compartment | PC3M PTB-GFP, PNC prevalence imaging, 16 h; hits give low values | activity change (PNC), negative = inhibition, % at 10 µM | 3.1% of 140,000 active;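 active means readout at or below -70, meaning at least 70% loss of cells showing the perinucleolar compartment, a nuclear body marking cancer cells; inconclusive means readout between -30 and a set limit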;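 further: plate controls were DMSO wells for no effect and camptothecin positive control wells for full effect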
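Compounds are pinned in duplicate onto adhered PC3M cells stably expressing GFP-tagged PTB and incubated 16 h at 37 C. Cells are then fixed, nuclei stained with Hoechst, and PNC-positive cells counted.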
KinaseGlo FLuc: blocks Kinase-Glo luciferase, a counter-screen artifact | Kinase-Glo luciferase, ATP luminescence, 8 min | Potency, µM (series often up to 38.3 µM), for the others: at the highest dose activity change, negative = inhibition, actives largely listed as inhibitors | 0.28% of 200,000 active | AID 1379; active means well fitted inhibition curve with a large enough effect; inconclusive means small, poorly fitted or top-dose-only effect; further: potency means the concentration at half of the fitted maximal effect; nearly all actives have a fitted effect of over 60% in size
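Luminescence was the read-out, taken after 8-minute incubation at ambient temperature. Luciferase turned over luciferin with 10 uM ATP in imidazole pH 7.2 buffer containing KCl, MgCl2, Tween 20 and BSA.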
The depositor's hits bear a star; ? = inconclusive; nt = not tested or not shown; [ ] = remark or other dose. In the library only some 10% were active in any assay of this set; here they are far more common. Unless noted, the call rests on the fitted dose curve; in most records, active means well fitted inhibition curve with a large enough effect (not every such curve was filed as active); inconclusive means small, poorly fitted or top-dose-only effect, or another doubt; inactive means no such curve, though single readings can be large or run the other way. Unless noted, on the % scale 0 is the no-effect control and ±100 the full control effect.

SMILES	ALDH1A1 inh	IMPase inh	HPGD block	Lamin A splicing	PNC inhibitor	KinaseGlo FLuc
COc1cc(O)c2c(=O)cc(-c3ccc(OC)c(-c4c(O)cc(O)c5c(=O)cc(-c6ccc(O)cc6)oc45)c3)oc2c1	5%	nt	?	nt	nt	-8%
COc1ccc(C/C(C)=N/NC(=S)Nc2ccccc2)cc1	22µM*	nt	-30%	5%	3	2%
Cc1ccc(-c2noc(C3CCCN(C(=O)c4ccccc4)C3)n2)o1 (stereo not given)	14µM*	?	0%	-10%	4	-5%
C[C@@H](C(=O)Nc1ccc2ccccc2c1)[C@@H]1C[C@@]1(C)[C@@H](NC(=O)Oc1ccc(F)cc1)c1ccccc1	-12%	nt	-3%	nt	nt	-4%
CCN(CC)c1nn2c(=O)c(C(=O)NCc3ccc(N(C)C)cc3)cnc2s1	nt	nt	nt	3%[46 µM]	nt	nt
CC(C)(C)C1CCc2c(sc3nc(-c4cc5cc(Br)ccc5oc4=O)[nH]c(=O)c23)C1 (stereo not given)	nt	nt	nt	26%[46 µM]	nt	nt
O=C(NCCc1ccc(Cl)cc1)C1CCN(C(=O)c2sccc2-n2cccc2)CC1	0.5µM*	-4	0%	-22%	-25	2%
O=C(CSc1nc2ccccc2[nH]1)NC1CCCc2ccccc21 (stereo not given)	-3%	0	-8%	-9%	?	0%
Cn1cccc1Cc1nnc(SCC(=O)NC2CCCCC2)n1-c1ccc(F)cc1	20µM*	-1	-8%	3%	-14	4%
CCc1nn2c(=O)cc(COC(=O)CNC(=O)COc3ccc(C)cc3)nc2s1	nt	nt	nt	-9%[46 µM]	nt	nt
S=C(NCCN1CCOCC1)N/N=C/c1c2ccccc2cc2ccccc12	-13%	-1	-15%	-7%	-81*	-2%
Cc1cc(N2CCN(C)CC2)ccc1NC(=O)c1cccc(S(=O)(=O)N2CCc3ccccc3C2)c1	-12%	nt	nt	nt	nt	0%
Cc1ccc(/C(O)=C2/C(=O)C(=O)N(CCCn3ccnc3)C2c2ccccn2)cc1 (stereo not given)	6%	-7	1%	6%	8	-1%
COc1ccccc1-n1cnc2cc(NCc3cccs3)ccc21	?	4	?	?	-81*	-4%
CCC(=O)N1CCN(c2ccc(NC(=O)c3ccc([N+](=O)[O-])o3)cc2Cl)CC1	14µM*	nt	nt	nt	nt	-1%
O=C(COc1cccnc1[N+](=O)[O-])c1ccc(Cl)s1	0.71µM*	nt	nt	nt	nt	nt
COc1ccc(OC)c(NC(=O)CSc2nnc(C)n2Cc2ccccc2)c1	18µM*	8	-11%	-5%	56	4%
O=C(c1ccc(Cl)cc1)N1CCCOC1	18%	-2	8.9µM*	10%	33	0%
CC(C)OC(=O)/C(C#N)=C\c1cccnc1	8.9µM*	nt	nt	-6%[46 µM]	nt	5%
CO[C@H]1COC(=O)[C@@H](C)COC(=O)[C@H](C)NC(=O)C/C=C\[C@H]1C	14%[13.5 µM]	nt	nt	nt	nt	nt
O=C(Nc1ccc2c(c1)OCO2)c1cccc(S(=O)(=O)N2CCCC2)c1	?	3	-1%	-12%	?	-1%
C=CCOc1ccccc1/C=N/O	5%	3	16µM*	7%	9	3%
CCCSCCCNC(=O)c1ccc2c(c1)nc1n2CCCCC1	nt	nt	nt	-18%[46 µM]	nt	nt
O=C(NCCN1CCOCC1)c1ccc(CSc2nc3ccncc3n2Cc2ccc(F)cc2)cc1	4%	nt	nt	nt	nt	nt
Cc1ccc(Cn2ccnc2SCC(=O)NCc2ccccc2)cc1	nt	nt	nt	23%[46 µM]	nt	nt
SMILES	ALDH1A1 inh	IMPase inh	HPGD block	Lamin A splicing	PNC inhibitor	KinaseGlo FLuc
COc1ccc(-c2nc(NC(C)=O)sc2-c2ccc(OC)cc2)cc1	3.2µM*	nt	nt	?	nt	5%
Cc1cc(C)cc(-n2ccnc2SCC(=O)Nc2ccc(C)c(Cl)c2)c1	nt	nt	nt	-17%[46 µM]	nt	nt
COc1ccc(CCn2c(Br)nc3c2c(=O)[nH]c(=O)n3C)cc1	6%	-1	13µM*	8%	-82*	0%
NC(N)=NC(N)=Nc1c(F)c(F)c(F)c(F)c1F	3%[13.5 µM]	nt	-7%	nt	nt	3%[7.66 µM]
CCOC(=O)C1CCN(Cc2cn3c(-c4ccc(OC)cc4)nnc3s2)CC1	nt	nt	nt	-6%[46 µM]	nt	nt
CCc1nn2cc(C(=O)c3cc(C)ccc3O)cnc2c1-c1ccc(F)cc1	?	-3	16µM*	?	?	-4%
C(=C\c1ccccc1)/CN1CCN(Cc2nc(Cc3ccccc3)no2)CC1	13µM*	nt	nt	?	nt	1%
CCCCC(=O)N1CCCC(c2nc3c(nnn3Cc3cc(C)ccc3C)c(=O)[nH]2)C1 (stereo not given)	?	7	2.2µM*	5%	?	-4%
COc1ccccc1CNC(=O)C1(c2cccs2)CCOCC1	nt	nt	nt	-4%[46 µM]	nt	nt
CN(C(=O)c1ccc(=O)n(Cc2ccc(Cl)cc2)c1)c1ccccc1	14µM*	nt	nt	nt	nt	3%
CCCCNc1ncnc2c1nnn2C	nt	nt	nt	1%[46 µM]	nt	nt
CCC/C=C(\CCC)C(NS(=O)(=O)c1cccs1)c1ccc(C(=O)OC)cc1 (stereo not given)	-14%	nt	-11%	nt	nt	-1%
COc1cc(Nc2ccccc2Cl)c([N+](=O)[O-])nc1[N+](=O)[O-]	8%	-7	25µM*	28%	-92*	3%
COc1ccc2[nH]cc(CCNc3ncncc3-c3ccoc3)c2c1	-7%	nt	nt	?	nt	nt
O=C(CSc1nnc(-c2ccco2)n1Cc1ccccc1)c1ccc(F)cc1	4µM*	-2	25µM*	1%	9	-6%
Cn1c(=O)c(-c2cc(F)cc(F)c2)nc2cnc(N3CCNCC3)nc21	?	nt	nt	-6%	nt	nt
CCOc1ccc(N2C(=O)CC(SC(=NC)Nc3ccc(F)cc3)C2=O)cc1 (stereo not given)	6%	3	-13%	-11%	-100*	-1%
CC(C)NC(=S)NN=C1CCC(c2ccccc2)CC1 (stereo not given)	1%	nt	nt	6%[46 µM]	nt	3%
Clc1ccc(-c2csc(Nc3ccccc3)[n+]2Cc2ccco2)c(Cl)c1	18µM*	nt	nt	?	nt	-2%
CC1CCN(c2c(NCC3CCC(C(=O)N4CCCC(C)C4)CC3)c(=O)c2=O)CC1 (stereo not given)	7%	0	0.63µM*	-4%	41	-3%
CCN1CCN(C(=O)c2cc(-c3cccnc3)nc3ccc(Br)cc23)CC1	-9%	-16	-24%	-8%	-107*	2%
c1cc(NC2CC2)nc(-c2ccoc2)n1	?	nt	nt	-3%	nt	nt
COc1ccccc1Cn1nnc2c(=O)[nH]c(C3CCN(C(=O)c4ccc(F)cc4)CC3)nc21	-3%	3	11µM*	14%	27	-1%
CCCCN(CC)S(=O)(=O)N1CCC(C(=O)NCCCN2CCOCC2)CC1	?	0	?	2%[0.0737 µM]	0	-2%
